According to PubChem BioAssay (NCI):
The panel holds about 79,000 compounds, 15% with a hit somewhere; the sample as a whole holds those more often. Unmarked numbers belong to inactive results. The source made the active and inactive calls. Rule as the data show it: active = growth inhibition above about 70%; inactive = the rest.

How the values were obtained:
[1] = NCI Yeast Anticancer Drug Screen. Data for the rad50 strain (AID 155);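 also: 0% = growth of vehicle-only cultures of the same strain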; details: S. cerevisiae rad50 strain growth inhibition; at 50.0 µM; stronger effect = higher value
Procedure, shortened: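 A DNA repair-deficient yeast mutant serves as the test organism; compound-induced growth inhibition is calculated against vehicle-treated cells.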

[2] = NCI Yeast Anticancer Drug Screen. Data for the mec2-1 strain (AID 157); details: S. cerevisiae mec2-1 strain, at 50.0 µM, stronger effect = higher value
Procedure, shortened: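 Readout is yeast growth inhibition, normalised to vehicle-treated controls, in the mec2-1 strain exposed to compound.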

[3] = NCI Yeast Anticancer Drug Screen. Data for the sgs1 mgt1 strain (AID 161);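 also: 0% = growth of cultures given vehicle only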; details: S. cerevisiae sgs1 mgt1 strain, at 50.0 µM, stronger effect = higher value
Procedure, shortened: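 This yeast growth screen uses a strain with defined DNA-repair lesions; compound-treated growth is compared with vehicle-treated growth.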

[4] = NCI Yeast Anticancer Drug Screen. Data for the cln2 rad14 strain (AID 165);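 also: 0% = growth equal to vehicle treated cultures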; details: S. cerevisiae cln2 rad14 strain, at 50.0 µM, stronger effect = higher value
Procedure, shortened: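 Relative to vehicle controls, growth inhibition of compound-treated cln2 rad14 yeast was recorded.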

[5] = NCI Yeast Anticancer Drug Screen. Data for the bub3 strain (AID 167); details: S. cerevisiae bub3 mutant strain, at 50.0 µM, stronger effect = higher value
Procedure, shortened: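 Inhibition values come from growth of compound-treated mutant yeast normalised to vehicle-treated controls.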

[6] = NCI Yeast Anticancer Drug Screen. Data for the mlh1 rad18 strain (AID 175); details: S. cerevisiae mlh1 rad18 strain growth inhibition; at 50.0 µM; stronger effect = higher value
Procedure, shortened: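 Test agents were incubated with a yeast strain of defined genotype (DNA damage repair defect). Inhibition of growth was derived by comparison with vehicle-exposed cultures.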

| SMILES | growth inhibition [1] | growth inhibition [2] | growth inhibition [3] | growth inhibition [4] | growth inhibition [5] | growth inhibition [6] |
| --- | --- | --- | --- | --- | --- | --- |
| ONc1cnc2ccccc2n1 | -34.9% | -30.4% | -3.5% | -49.2% | -4.8% | 0.4% |
| CCOC(=O)/C=C\C(=O)OCC | 29.7% | 2.55% | 9.35% | 10% | 9.95% | -1.1% |
| CCOC(=O)COc1ccc(C)c2c1C(=O)CC2 | -11.2% | -12.9% | -13.2% | -25.9% | -19.1% | -9.9% |
| CCCCc1c2cnccc2c(CCCC)c2c1[nH]c1ccccc12 | 88.8% (active) | 90.3% (active) | 91.8% (active) | 81.9% (active) | 89.2% (active) | 88.2% (active) |
| CCC1(C(=O)O)OC1(C)c1cccs1 (configuration not stated) | -40% | -8.95% | -3.35% | -27.1% | 10.5% | 2% |
| CS(=O)(=O)c1ccc2c(c1)-c1ccc([N+](=O)[O-])cc1C2=O | 12.7% | 8.8% | 6.3% | 1.65% | -4% | -0.9% |
| CCOC(=O)C/C(C)=C1/N=C(c2ccccc2)OC1=O | 28.9% | 7.85% | 23.2% | 14.8% | 37% | 30.8% |
| CCC1(C)CC(C)(C)c2cc(C(C)=O)c(C)cc21 (configuration not stated) | 8.1% | -1.05% | -4.7% | -29.5% | 11.3% | 4.15% |
| O=C(CC(=O)c1ccccc1)Nc1cccnc1 | -21.2% | 8.9% | -0.3% | -21.2% | -1.8% | -6.95% |
| CC(C)CCCC(C)C1CCC2C3CC=C4CC(OC(=O)C(Cl)(Cl)Cl)CCC4(C)C3CCC12C (configuration not stated) | -7.65% | -7.55% | -0.7% | -27.1% | -28.1% | -5.4% |
| CCN(CC)CC(=O)Nc1c(C(N)=O)nnn1Cc1cc(Cl)c(C(=O)c2ccc(Cl)cc2)c(Cl)c1 | 41.8% | -14.5% | 5.15% | 7.95% | 15.9% | -36.1% |
| [O-]c1c(Cl)c(Cl)c(O[P+](c2ccccc2)(c2ccccc2)c2ccccc2)c(Cl)c1Cl | 99.2% (active) | 99.4% (active) | 99.5% (active) | 97.9% (active) | 99% (active) | 99.2% (active) |
| SCCc1ccccc1 | -8.85% | -35.1% | -8.9% | -14% | 11.9% | -3.15% |
| CC1(C)OC2C(COCc3ccccc3)=CC(n3ccc(=O)[nH]c3=O)C2O1 (configuration not stated) | -8.3% | -16.8% | 1.7% | -0.7% | 10.1% | 14.3% |
| CCCCCCCCN1CSC(=S)N(c2ccc3[nH]c(=S)sc3c2)C1 | 48.9% | 17.6% | 34% | 27.9% | 5.2% | 35.5% |
| CC(=O)c1ccc2ccc3ccccc3c2c1 | 15.2% | -0.6% | 18.6% | -31.1% | 1.15% | 11.8% |
| c1ccc(-c2coc(-c3ccccc3)n2)cc1 | 1.15% | 8.65% | 3.25% | -2% | -5.15% | -10.2% |
| O=C1CCc2cc3c(cc21)CC1(Cc2cc4c(cc2C1)CCCC4)C3 | -28.4% | -8.8% | -22.2% | -18.1% | 17.2% | -20.3% |
| O=C(CCc1cc(O)ccc1O)OCCc1ccccc1 | 30.9% | 71.2% (active) | 91.6% (active) | 85.3% (active) | 88.4% (active) | 91.5% (active) |
| BrC1C2CC/C=C\CCC12 (configuration not stated) | 43.9% | 22.7% | 10.9% | 11.6% | 18% | 13.9% |
| CC(Nc1ccc(Cl)c(Cl)c1)C1CCOC1=O (configuration not stated) | 85.5% (active) | 97% (active) | 94.8% (active) | 80% (active) | 94.8% (active) | 95.5% (active) |

| SMILES | growth inhibition [1] | growth inhibition [2] | growth inhibition [3] | growth inhibition [4] | growth inhibition [5] | growth inhibition [6] |
| --- | --- | --- | --- | --- | --- | --- |
| CC(C)OC1(c2ccccc2)OC(c2ccccc2)=CC1=O (configuration not stated) | 5.35% | -17.1% | -12.1% | -7.4% | 14.1% | -0.8% |
| COc1cccc(-n2cnc3c(=O)[nH]cnc32)c1 | -18.7% | -13.3% | -10.9% | -34.9% | -5.65% | -40% |
| COc1cccc(N(CCO)C2CCCCC2)c1 | 12.8% | 4.2% | 18.2% | 15.7% | 10.9% | 2% |
| COCCOCCOCCOC(C)=O | 21.6% | 12.4% | 8.3% | 6.2% | -5.3% | -0.65% |
| O=C1C(=O)c2ccccc2C(O)=C1CCCc1ccc(S(=O)(=O)c2ccccc2)cc1 | 2.35% | 11.8% | 0.7% | 55.1% | 16.2% | 9.2% |
| CC(C)(CN1CCCCC1)C(=O)/C=C/c1ccc(Br)cc1 | 66.9% | 22.8% | 59.6% | 41.4% | 47.8% | 55.6% |
| NC(=O)NC(CCl)NC(N)=O | 6.6% | -5.8% | -2.05% | 13.1% | -3.55% | -12.3% |
| CC/C(C)=N/NS(C)(=O)=O | 12.8% | -7.55% | -0.35% | 2.25% | -44.8% | -10.9% |
| Cc1ccsc1/C=N/Nc1nncc2ccccc12 | 20.3% | 5.35% | 20.6% | 9.05% | 30.4% | 9.7% |
| Cc1occ(Br)c(=O)c1O | 12.9% | 12.3% | 17.5% | 25.8% | -0.85% | 15.2% |
| CC1(C)Cc2[nH]c3ccccc3c(=O)c2-c2nc3ccccc3c(=O)n21 | -5.35% | 6.05% | 4.8% | -35.6% | -2.2% | -12.9% |
| O=[N+]([O-])/C(Cl)=C(\NCCO)C(Cl)=C(Cl)Cl | 15.6% | 19% | 38% | 17.1% | 23.9% | -2.3% |
| CC(=O)OCC(=O)[C@@]1(O)CC[C@H]2[C@@H]3CCC4=CC(=O)CC[C@]4(C)[C@H]3[C@@H](O)C[C@@]21C | -20.6% | -17.4% | -3.2% | -20.3% | -23.1% | -38.5% |
| COC(=O)c1ccccc1NC(=O)Nc1cccc(Cl)c1C | 13.8% | -2.25% | 25.2% | 12% | 17.6% | 17.4% |
| CC(C)(C)SCC(=O)O | -21.6% | -19.6% | -24.8% | 19.5% | 6.75% | 1.55% |
| CCCCc1cccc2c1OCO2 | -18.6% | -0.6% | -7.75% | -9.75% | -12.5% | 36.8% |
| OCc1ccccc1CN1CCCC1 | 8.65% | 1.15% | 17.8% | -40.1% | 8.1% | -14.3% |
| ClC(Cc1ccccc1)(c1ccccc1)c1ccccc1 | -26.6% | 13.5% | -0.8% | -26.9% | 13.8% | -3.6% |
| O=C(Oc1cccc2ccccc12)c1ccccc1 | -10.4% | 15.6% | -5.2% | -76.2% | 6.25% | -9.45% |
| CCCCCCCCCCCCCCCC1=NN(c2ccccc2)C(=O)C1N=Nc1ccccc1 (configuration not stated) | 8.2% | -8.95% | -0.75% | -10.2% | -3.3% | 2.05% |
| OC1CNc2c(ccc3ccccc23)C1 (configuration not stated) | 10.7% | -26.4% | -13.4% | -17% | -38% | -6.25% |
